Reference: PubChem BioAssay
Active and inactive are the calls of the source.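 Rule for the calls, unless noted: active = normalized viability below 100% at a tested concentration; inactive = the rest.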

Columns and labels:
[1] = survival rescue of mitochondrial mutant cells in low glucose, primary screen, MELAS cybrids, Rieske KO mouse fibroblasts, CellTiter-Glo (AID 1508586;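 active = mean z-score across replicates of 1.96 or higher in either the MELAS or the Rieske mutant cell line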;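 note: z relative to plate mean and SD of compound and empty wells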)
[2] = viability rescue of complex I mutant cybrids, primary screen, cell-based, galactose medium, ATP luminescence (AID 1645843;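 active = z-score of at least 1.8 in each of two replicates, scored against plate mean and spread of sample wells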;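 note: positive z means more ATP and so rescue of galactose-driven cybrid death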); details: complex I mutant cybrid cells, 72 h, stronger effect = higher value
[3] = kinase inhibitors against Plasmodium liver-stage infection, cell-based, known kinase inhibitor set, luminescence, hepatoma host viability (AID 624392; call rule not given here;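 note: infected cells incubated roughly two days before readout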); details: Plasmodium liver stage in hepatoma cells, luciferase luminescence, concentration not given here; liver cell % of control: measured here: host liver cell viability; parasite % of control: stronger effect = lower value
[4] = modulators of glucocorticoid suppression of NF-kB, cell-based, luciferase, IL-1B stimulus, dexamethasone (AID 624486; call rule not given here;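 for percent of negative control (+Dex): 100% = mean signal of vehicle control wells on the plate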); details: NF-kB luciferase reporter, IL-1B + dexamethasone, luminescence; percent of negative control (+Dex): actives lie on both sides, concentration not given here; z-score: measured here: IL-1B alone, no Dex
[5] = kinase inhibitors altering Pseudomonas killing of worms, whole organism (AID 651566; call rule not given here;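 note: tested at 14 µM; sign flipped so higher z means a lower ratio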); details: C. elegans killed by P. aeruginosa, survival ratio
[6] = activators of macrophage pro-inflammatory response, cell-based, murine, luminescence (AID 652131; call rule not given here); details: murine macrophage pro-inflammatory reporter, stronger effect = higher value
[7] = ovarian cancer cell viability with rucaparib, profiling panel, oncology-focused library, rucaparib conditional (AID 1508598); details: patient-derived ovarian cancer cells, CellTiter-Glo viability, 144 h, stronger effect = lower value
[8] = MELAS cybrid survival, CellTiter-Glo 48 h, stronger effect = higher value
[9] = Rieske KO mouse fibroblast survival, CellTiter-Glo 72 h

COC(=O)c1c(NC(=O)C2CCCO2)c2cc(NCc3ccccn3)cnc2n1CCc1ccccc1 (configuration not stated)
inactive: z-score [1, 8] -0.44 | z-score [2] -0.87
-0.0393: z-score [1, 9]

COC(=O)c1c(NC(=O)C2CCOC2)c2cc(NC(C)CO)cnc2n1CCCc1ccccc1 (configuration not stated)
1.02: z-score [1, 9]
inactive: z-score [1, 8] -1.11 | z-score [2] -0.185

COCC(=O)Nc1c(C(=O)OC)n(CCC(C)C)c2ncc(NC(C)CCn3cccn3)cc12 (configuration not stated)
inactive: z-score [2] -0.21
0.765: z-score [1, 8]
4.41: z-score [1, 9]

CS(=O)(=O)CCNCc1coc(-c2ccc3ncnc(Nc4ccc(OCc5ccccc5)cc4)c3c2)c1
inactive: parasite % of control [3] 176% | percent of negative control (+Dex) [4] 90% | z-score [5] -0.225 | z-score [6] 2.75 | z-score [1, 8] -0.812
87.7%: liver cell % of control [3]
-0.493: z-score [1, 9]
-0.13: z-score [4]

CO[C@H]1/C=C\C=C(\C)C(=O)NC2=CC(=O)C(NCCN(C)C)=C(C[C@@H](C)C[C@H](OC)[C@H](O)[C@@H](C)/C=C(\C)[C@@H]1OC(N)=O)C2=O
inactive: viability ([7]; at 0.000305 µM, OCI-C5x cells, with rucaparib 10 µM, 100% = cells with rucaparib alone) 108% | viability ([7]; at 0.000305 µM, OCI-C5x cells, without rucaparib) 108% | viability ([7]; at 0.000305 µM, OCI-P5x cells, with rucaparib 20 µM, 100% = cells with rucaparib alone) 120% | viability ([7]; at 0.000305 µM, OCI-P5x cells, without rucaparib) 116% | viability ([7]; at 0.00122 µM, OCI-C5x cells, with rucaparib 10 µM, 100% = cells with rucaparib alone) 109% | viability ([7]; at 0.00122 µM, OCI-C5x cells, without rucaparib) 109% | viability ([7]; at 0.00122 µM, OCI-P5x cells, with rucaparib 20 µM, 100% = cells with rucaparib alone) 114% | viability ([7]; at 0.00122 µM, OCI-P5x cells, without rucaparib) 114% | viability ([7]; at 0.00488 µM, OCI-C5x cells, with rucaparib 10 µM, 100% = cells with rucaparib alone) 107% | viability ([7]; at 0.00488 µM, OCI-C5x cells, without rucaparib) 107% | viability ([7]; at 0.00488 µM, OCI-P5x cells, with rucaparib 20 µM, 100% = cells with rucaparib alone) 117% | viability ([7]; at 0.00488 µM, OCI-P5x cells, without rucaparib) 117% | viability ([7]; at 0.0195 µM, OCI-C5x cells, with rucaparib 10 µM, 100% = cells with rucaparib alone) 118%
active: viability ([7]; at 0.0195 µM, OCI-C5x cells, without rucaparib) 82.9% | viability ([7]; at 0.0195 µM, OCI-P5x cells, with rucaparib 20 µM, 100% = cells with rucaparib alone) 50.4% | viability ([7]; at 0.0195 µM, OCI-P5x cells, without rucaparib) 17.3% | viability ([7]; at 0.0781 µM, OCI-C5x cells, with rucaparib 10 µM, 100% = cells with rucaparib alone) 91.8% | viability ([7]; at 0.0781 µM, OCI-C5x cells, without rucaparib) 27.4% | viability ([7]; at 0.0781 µM, OCI-P5x cells, with rucaparib 20 µM, 100% = cells with rucaparib alone) 17.4% | viability ([7]; at 0.0781 µM, OCI-P5x cells, without rucaparib) 9.22% | viability ([7]; at 0.313 µM, OCI-C5x cells, with rucaparib 10 µM, 100% = cells with rucaparib alone) 26.5% | viability ([7]; at 0.313 µM, OCI-C5x cells, without rucaparib) 10.1% | viability ([7]; at 0.313 µM, OCI-P5x cells, with rucaparib 20 µM, 100% = cells with rucaparib alone) 7.13% | viability ([7]; at 0.313 µM, OCI-P5x cells, without rucaparib) 5.68% | viability ([7]; at 1.25 µM, OCI-C5x cells, with rucaparib 10 µM, 100% = cells with rucaparib alone) 7.91% | viability ([7]; at 1.25 µM, OCI-C5x cells, without rucaparib) 4.98% | viability ([7]; at 1.25 µM, OCI-P5x cells, with rucaparib 20 µM, 100% = cells with rucaparib alone) 6.01% | viability ([7]; at 1.25 µM, OCI-P5x cells, without rucaparib) 3.54% | viability ([7]; at 5 µM, OCI-C5x cells, with rucaparib 10 µM, 100% = cells with rucaparib alone) 8.19% | viability ([7]; at 5 µM, OCI-C5x cells, without rucaparib) 4.12% | viability ([7]; at 5 µM, OCI-P5x cells, with rucaparib 20 µM, 100% = cells with rucaparib alone) 4.71% | viability ([7]; at 5 µM, OCI-P5x cells, without rucaparib) 2.66%

COc1cc2ncn(-c3cc(OCCc4ccccc4)c(C(N)=O)s3)c2cc1OC
0.89: z-score [4]
inactive: parasite % of control [3] 71.4% | percent of negative control (+Dex) [4] 95% | z-score [5] -0.32 | z-score [6] 0.419 | z-score [1, 8] -0.0219
140%: liver cell % of control [3]
-0.0569: z-score [1, 9]
